Assay results as given in PMC7862700, “An all-to-all approach to the identification of sequence-specific readers for epigenetic DNA modifications on cytosine”.

Key:
Test in all cases: DAPPL (digital affinity profiling via proximity ligation, sequencing); 10 mM Tris-HCl pH 7.5, 50 mM NaCl, 1 mM DTT, 4% glycerol, room temperature, 30 min; GST-TFs on glutathione beads, 16-mer random dsDNA library, 0.1% formaldehyde crosslink after washing; high values mean tight binding
Conditions in all cases: protein: recombinant; tags: N-terminal GST; dsDNA, one strand shown
[1] = target: T1, FLI1 (Homo sapiens, UniProt Q01543 1-452)
T1 sequence: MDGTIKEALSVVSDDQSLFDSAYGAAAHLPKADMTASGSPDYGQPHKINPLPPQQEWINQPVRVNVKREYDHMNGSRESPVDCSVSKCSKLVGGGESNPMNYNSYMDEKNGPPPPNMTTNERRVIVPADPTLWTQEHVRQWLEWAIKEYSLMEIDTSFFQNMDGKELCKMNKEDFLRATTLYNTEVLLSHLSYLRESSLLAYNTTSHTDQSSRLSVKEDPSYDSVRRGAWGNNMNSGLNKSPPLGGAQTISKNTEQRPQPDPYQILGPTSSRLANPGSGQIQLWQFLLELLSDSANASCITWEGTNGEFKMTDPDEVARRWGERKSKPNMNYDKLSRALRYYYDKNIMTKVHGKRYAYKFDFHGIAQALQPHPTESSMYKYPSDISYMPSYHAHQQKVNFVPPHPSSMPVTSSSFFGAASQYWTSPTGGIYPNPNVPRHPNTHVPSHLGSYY
Method in brief: (§1)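 After expression in yeast as GST fusions, human transcription factors were bound to glutathione beads, DNA-barcoded and mixed with a tag-only sample. The pools were incubated with 200 nmole of a 16-mer random double-stranded DNA library in Tris/NaCl/DTT/glycerol buffer (30 min, room temperature), washed and crosslinked with 0.1% formaldehyde. Proximity ligation with BsaI/T4 ligase ran for 1 h at 37 °C, before PCR amplification and sequencing on an Illumina NextSeq500. Binding signal is a hexamer's read frequency for a factor divided by its frequency for the tag-only sample.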

[2] = target: T2, ELK1 (Homo sapiens, UniProt P19419 1-428)
T2 sequence: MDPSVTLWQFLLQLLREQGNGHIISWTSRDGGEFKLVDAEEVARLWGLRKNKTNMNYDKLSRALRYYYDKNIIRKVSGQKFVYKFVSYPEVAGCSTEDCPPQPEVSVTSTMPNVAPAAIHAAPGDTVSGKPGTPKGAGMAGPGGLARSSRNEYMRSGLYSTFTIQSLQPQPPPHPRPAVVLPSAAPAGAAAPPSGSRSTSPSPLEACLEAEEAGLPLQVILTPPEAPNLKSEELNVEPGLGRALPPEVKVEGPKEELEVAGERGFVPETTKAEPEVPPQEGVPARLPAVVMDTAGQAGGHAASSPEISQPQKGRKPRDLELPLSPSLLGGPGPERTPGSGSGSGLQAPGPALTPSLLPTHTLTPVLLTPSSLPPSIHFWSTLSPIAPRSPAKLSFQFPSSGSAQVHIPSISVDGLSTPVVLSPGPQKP
Method in brief: as §1

[3] = target: T3, GABPA (Homo sapiens, UniProt Q06546 1-454)
T3 sequence: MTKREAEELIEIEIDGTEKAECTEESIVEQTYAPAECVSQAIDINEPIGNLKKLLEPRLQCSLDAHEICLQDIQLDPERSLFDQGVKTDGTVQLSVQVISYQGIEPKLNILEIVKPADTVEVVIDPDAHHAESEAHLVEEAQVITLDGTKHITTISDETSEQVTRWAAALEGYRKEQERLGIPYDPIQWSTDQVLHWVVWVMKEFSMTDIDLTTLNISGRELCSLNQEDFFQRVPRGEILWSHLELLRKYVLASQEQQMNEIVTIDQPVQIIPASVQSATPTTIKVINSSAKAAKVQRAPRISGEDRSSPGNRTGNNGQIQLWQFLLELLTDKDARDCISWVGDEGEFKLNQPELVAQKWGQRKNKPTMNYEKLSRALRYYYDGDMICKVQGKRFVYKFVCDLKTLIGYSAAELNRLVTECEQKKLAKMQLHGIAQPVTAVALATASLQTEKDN
Method in brief: as §1

[4] = target: T4, ERG (Homo sapiens, UniProt P11308 1-479)
T4 sequence: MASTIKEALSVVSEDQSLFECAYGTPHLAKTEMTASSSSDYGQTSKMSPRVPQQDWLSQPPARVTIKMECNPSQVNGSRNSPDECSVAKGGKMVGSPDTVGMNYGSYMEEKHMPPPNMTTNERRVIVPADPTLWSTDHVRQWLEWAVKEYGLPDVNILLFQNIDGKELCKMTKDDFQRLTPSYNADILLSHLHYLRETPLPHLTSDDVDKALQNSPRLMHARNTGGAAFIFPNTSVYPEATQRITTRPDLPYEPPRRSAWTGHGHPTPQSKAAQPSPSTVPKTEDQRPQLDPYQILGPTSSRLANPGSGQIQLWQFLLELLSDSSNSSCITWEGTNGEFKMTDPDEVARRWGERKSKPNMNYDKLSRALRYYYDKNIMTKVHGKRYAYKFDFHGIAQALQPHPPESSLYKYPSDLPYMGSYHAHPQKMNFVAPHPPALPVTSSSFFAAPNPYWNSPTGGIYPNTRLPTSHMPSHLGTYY
Method in brief: as §1

[5] = target: ELF1 (Homo sapiens, UniProt P32519 1-619)
ELF1, sequence (P32519 whole entry): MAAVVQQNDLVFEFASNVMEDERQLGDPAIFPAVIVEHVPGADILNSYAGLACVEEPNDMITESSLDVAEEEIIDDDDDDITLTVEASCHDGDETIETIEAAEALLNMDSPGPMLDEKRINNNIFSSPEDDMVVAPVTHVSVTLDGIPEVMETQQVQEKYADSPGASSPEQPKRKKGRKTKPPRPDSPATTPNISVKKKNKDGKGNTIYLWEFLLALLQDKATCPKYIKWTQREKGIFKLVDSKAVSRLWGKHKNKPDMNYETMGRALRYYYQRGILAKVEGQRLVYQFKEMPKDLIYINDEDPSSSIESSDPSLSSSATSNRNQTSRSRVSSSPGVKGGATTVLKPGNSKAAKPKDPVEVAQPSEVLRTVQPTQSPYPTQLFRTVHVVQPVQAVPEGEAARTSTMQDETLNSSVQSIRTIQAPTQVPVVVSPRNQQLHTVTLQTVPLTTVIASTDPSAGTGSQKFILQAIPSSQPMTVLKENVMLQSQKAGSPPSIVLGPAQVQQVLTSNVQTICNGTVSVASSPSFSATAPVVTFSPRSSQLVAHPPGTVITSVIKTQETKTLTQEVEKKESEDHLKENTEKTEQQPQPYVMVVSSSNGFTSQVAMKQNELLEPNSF
Method in brief: as §1

[6] = target: T5, EHF (Homo sapiens, UniProt Q9NZC4 1-300)
T5 sequence: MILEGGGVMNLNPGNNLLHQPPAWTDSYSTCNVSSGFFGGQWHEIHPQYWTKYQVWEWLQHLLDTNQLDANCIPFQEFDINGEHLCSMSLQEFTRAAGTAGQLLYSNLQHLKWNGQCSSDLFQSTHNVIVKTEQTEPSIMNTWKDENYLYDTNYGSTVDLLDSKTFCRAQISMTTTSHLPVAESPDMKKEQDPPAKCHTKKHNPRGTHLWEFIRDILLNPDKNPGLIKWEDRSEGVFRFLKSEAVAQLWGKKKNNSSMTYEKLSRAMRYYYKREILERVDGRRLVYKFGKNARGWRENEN
Method in brief: as §1

[7] = target: SPI1 (Homo sapiens, UniProt P17947 1-270)
Method in brief: as §1

[8] = target: SPIB (Homo sapiens, UniProt Q01892 1-262)
SPIB, sequence (Q01892 whole entry): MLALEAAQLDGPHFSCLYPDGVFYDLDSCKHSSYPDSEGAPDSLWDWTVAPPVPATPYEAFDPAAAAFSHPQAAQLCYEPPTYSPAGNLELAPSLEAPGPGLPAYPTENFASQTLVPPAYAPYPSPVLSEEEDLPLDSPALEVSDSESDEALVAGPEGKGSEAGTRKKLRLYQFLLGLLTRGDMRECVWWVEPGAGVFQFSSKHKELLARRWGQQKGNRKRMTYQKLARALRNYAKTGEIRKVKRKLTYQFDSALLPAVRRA
Method in brief: as §1

[9] = target: T6, ELK3 (Homo sapiens, UniProt P41970 1-407)
T6 sequence: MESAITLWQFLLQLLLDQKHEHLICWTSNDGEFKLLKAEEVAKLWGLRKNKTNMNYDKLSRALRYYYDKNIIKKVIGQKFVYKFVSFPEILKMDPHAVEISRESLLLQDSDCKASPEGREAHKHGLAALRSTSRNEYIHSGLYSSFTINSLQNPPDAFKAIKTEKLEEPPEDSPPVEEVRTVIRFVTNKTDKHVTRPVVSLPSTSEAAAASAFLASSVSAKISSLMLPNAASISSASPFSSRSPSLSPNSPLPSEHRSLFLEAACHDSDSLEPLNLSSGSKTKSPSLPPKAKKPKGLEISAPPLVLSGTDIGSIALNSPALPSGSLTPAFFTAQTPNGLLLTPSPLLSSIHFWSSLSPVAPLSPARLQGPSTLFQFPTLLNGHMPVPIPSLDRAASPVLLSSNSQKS
Method in brief: as §1

[10] = target: T7, FEV (Homo sapiens, UniProt Q99581 1-238)
T7 sequence: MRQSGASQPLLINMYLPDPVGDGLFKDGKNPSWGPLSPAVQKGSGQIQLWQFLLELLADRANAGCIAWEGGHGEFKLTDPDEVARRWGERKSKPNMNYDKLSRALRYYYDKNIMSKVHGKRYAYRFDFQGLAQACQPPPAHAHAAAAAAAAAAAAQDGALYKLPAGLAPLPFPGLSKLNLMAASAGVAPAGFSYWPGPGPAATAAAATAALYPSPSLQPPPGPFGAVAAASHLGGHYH
Method in brief: as §1

[11] = target: ETV5 (Homo sapiens, UniProt P41161 1-510)
ETV5, sequence (P41161 whole entry): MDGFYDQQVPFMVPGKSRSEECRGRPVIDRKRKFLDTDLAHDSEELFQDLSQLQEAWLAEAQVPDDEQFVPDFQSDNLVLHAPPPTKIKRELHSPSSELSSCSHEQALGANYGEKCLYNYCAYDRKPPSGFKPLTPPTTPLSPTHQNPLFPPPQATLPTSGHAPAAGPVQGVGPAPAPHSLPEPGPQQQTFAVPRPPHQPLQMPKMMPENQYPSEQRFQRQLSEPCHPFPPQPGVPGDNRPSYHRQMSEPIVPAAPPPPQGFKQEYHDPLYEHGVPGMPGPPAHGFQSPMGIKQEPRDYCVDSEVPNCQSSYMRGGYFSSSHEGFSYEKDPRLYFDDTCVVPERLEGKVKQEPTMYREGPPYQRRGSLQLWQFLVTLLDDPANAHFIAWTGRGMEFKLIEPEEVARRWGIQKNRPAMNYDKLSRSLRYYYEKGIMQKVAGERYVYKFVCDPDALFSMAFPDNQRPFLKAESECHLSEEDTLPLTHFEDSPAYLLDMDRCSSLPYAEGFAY
Method in brief: as §1

[12] = target: T8, SPIC (Homo sapiens, UniProt Q8N5J4 1-248)
T8 sequence: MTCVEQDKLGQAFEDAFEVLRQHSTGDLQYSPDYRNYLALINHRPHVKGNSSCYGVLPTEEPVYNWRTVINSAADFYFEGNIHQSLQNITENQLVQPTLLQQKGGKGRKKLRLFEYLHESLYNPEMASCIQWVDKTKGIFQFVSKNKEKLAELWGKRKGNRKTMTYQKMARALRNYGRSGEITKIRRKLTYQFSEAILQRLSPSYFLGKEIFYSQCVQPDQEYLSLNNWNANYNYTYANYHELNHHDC
Method in brief: as §1

[13] = target: ELF4 (Homo sapiens, UniProt Q99607 1-663)
ELF4, sequence (Q99607 whole entry): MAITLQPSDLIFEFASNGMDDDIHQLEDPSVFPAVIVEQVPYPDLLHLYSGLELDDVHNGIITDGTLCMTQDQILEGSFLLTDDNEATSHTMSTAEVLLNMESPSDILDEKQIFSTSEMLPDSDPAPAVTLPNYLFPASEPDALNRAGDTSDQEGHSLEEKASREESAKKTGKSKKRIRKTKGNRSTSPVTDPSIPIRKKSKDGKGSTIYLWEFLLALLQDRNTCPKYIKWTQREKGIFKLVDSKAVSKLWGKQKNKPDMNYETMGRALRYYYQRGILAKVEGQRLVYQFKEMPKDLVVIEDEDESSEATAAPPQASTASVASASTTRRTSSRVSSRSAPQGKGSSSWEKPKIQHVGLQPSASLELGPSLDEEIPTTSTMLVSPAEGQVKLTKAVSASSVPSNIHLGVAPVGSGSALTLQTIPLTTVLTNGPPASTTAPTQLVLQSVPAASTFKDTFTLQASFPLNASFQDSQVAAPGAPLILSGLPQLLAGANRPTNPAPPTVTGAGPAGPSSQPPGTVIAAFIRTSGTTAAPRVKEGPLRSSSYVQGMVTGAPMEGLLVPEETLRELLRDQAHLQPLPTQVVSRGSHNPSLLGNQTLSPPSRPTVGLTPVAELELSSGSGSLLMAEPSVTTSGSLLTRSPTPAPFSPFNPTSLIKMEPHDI
Method in brief: as §1

[14] = target: T9, ELK4 (Homo sapiens, UniProt P28324-2 1-405)
T9 sequence: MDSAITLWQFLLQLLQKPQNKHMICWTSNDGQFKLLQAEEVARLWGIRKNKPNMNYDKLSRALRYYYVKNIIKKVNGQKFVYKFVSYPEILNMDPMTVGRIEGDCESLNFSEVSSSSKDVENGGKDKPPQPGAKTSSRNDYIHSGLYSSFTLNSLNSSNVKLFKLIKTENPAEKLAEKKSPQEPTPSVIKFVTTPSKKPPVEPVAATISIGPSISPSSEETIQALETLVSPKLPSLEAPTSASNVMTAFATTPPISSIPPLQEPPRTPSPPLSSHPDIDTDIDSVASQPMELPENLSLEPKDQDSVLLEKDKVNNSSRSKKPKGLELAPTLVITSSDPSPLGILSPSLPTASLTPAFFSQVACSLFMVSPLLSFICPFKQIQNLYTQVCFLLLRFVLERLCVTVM
Method in brief: as §1

[15] = target: T10, ELF3 (Homo sapiens, UniProt P78545 1-371)
T10 sequence: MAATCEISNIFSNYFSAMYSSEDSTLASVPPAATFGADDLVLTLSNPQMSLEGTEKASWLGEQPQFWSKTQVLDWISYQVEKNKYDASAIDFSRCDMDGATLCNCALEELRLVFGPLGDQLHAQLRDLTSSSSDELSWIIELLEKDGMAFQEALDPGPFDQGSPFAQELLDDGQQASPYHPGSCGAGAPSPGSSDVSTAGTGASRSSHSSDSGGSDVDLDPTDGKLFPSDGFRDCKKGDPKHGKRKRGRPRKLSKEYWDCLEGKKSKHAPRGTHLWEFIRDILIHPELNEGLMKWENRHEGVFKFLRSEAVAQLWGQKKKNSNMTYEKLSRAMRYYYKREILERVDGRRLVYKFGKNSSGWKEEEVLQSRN
Method in brief: as §1

[16] = target: ETV1 (Homo sapiens, UniProt P50549 1-477)
ETV1, sequence (P50549 whole entry): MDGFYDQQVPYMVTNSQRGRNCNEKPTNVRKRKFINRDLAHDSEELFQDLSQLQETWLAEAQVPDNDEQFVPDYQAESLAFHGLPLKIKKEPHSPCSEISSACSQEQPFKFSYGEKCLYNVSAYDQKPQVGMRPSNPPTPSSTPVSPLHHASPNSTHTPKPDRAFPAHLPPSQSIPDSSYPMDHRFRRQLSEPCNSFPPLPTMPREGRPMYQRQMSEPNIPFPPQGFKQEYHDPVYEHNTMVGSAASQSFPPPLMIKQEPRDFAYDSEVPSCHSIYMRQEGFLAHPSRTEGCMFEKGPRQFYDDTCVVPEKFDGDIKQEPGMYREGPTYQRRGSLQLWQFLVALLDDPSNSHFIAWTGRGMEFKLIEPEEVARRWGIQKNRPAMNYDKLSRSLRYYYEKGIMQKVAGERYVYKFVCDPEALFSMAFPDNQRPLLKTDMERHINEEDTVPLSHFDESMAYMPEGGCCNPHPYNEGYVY
Method in brief: as §1

[17] = target: CRX (Homo sapiens, UniProt O43186 1-299)
CRX, sequence (O43186 whole entry): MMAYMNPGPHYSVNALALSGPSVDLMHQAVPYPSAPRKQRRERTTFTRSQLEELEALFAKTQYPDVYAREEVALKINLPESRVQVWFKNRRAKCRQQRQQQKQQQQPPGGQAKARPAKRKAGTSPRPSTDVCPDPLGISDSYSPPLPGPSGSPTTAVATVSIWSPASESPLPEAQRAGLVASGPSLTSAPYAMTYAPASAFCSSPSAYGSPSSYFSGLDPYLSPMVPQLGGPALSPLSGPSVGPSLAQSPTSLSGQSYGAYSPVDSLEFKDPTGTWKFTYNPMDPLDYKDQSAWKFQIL
Method in brief: as §1

| Sequence | binding signal [1] | binding signal [2] | binding signal [3] | binding signal [4] | binding signal [5] | binding signal [6] | binding signal [7] | binding signal [8] | binding signal [9] | binding signal [10] | binding signal [11] | binding signal [12] | binding signal [13] | binding signal [14] | binding signal [15] | binding signal [16] | binding signal [17] |
| --- | --- | --- | --- | --- | --- | --- | --- | --- | --- | --- | --- | --- | --- | --- | --- | --- | --- |
| CGCTGC | 1.12 fold enrichment (6-mer frequency, TF over GST control) | 1.04 fold enrichment (6-mer frequency, TF over GST control) | 1.25 fold enrichment (6-mer frequency, TF over GST control) | 1.22 fold enrichment (6-mer frequency, TF over GST control) | 1.14 fold enrichment (6-mer frequency, TF over GST control) | 1.28 fold enrichment (6-mer frequency, TF over GST control) | 1.07 fold enrichment (6-mer frequency, TF over GST control) | 1.22 fold enrichment (6-mer frequency, TF over GST control) | 1.16 fold enrichment (6-mer frequency, TF over GST control) | 1.14 fold enrichment (6-mer frequency, TF over GST control) | 1.18 fold enrichment (6-mer frequency, TF over GST control) | 1.21 fold enrichment (6-mer frequency, TF over GST control) | 1.1 fold enrichment (6-mer frequency, TF over GST control) | 1.2 fold enrichment (6-mer frequency, TF over GST control) | 1.03 fold enrichment (6-mer frequency, TF over GST control) | 1.21 fold enrichment (6-mer frequency, TF over GST control) |  |
| ATGTTG | 1.31 fold enrichment (6-mer frequency, TF over GST control) | 1.26 fold enrichment (6-mer frequency, TF over GST control) | 1.22 fold enrichment (6-mer frequency, TF over GST control) | 1.26 fold enrichment (6-mer frequency, TF over GST control) | 1.35 fold enrichment (6-mer frequency, TF over GST control) | 1.21 fold enrichment (6-mer frequency, TF over GST control) | 1.3 fold enrichment (6-mer frequency, TF over GST control) | 1.18 fold enrichment (6-mer frequency, TF over GST control) | 1.21 fold enrichment (6-mer frequency, TF over GST control) | 1.21 fold enrichment (6-mer frequency, TF over GST control) | 1.3 fold enrichment (6-mer frequency, TF over GST control) | 1.1 fold enrichment (6-mer frequency, TF over GST control) | 1.2 fold enrichment (6-mer frequency, TF over GST control) | 1.25 fold enrichment (6-mer frequency, TF over GST control) | 1.11 fold enrichment (6-mer frequency, TF over GST control) | 1.32 fold enrichment (6-mer frequency, TF over GST control) | 1.04 fold enrichment (6-mer frequency, TF over GST control) |
